High-throughput results: PubChem BioAssay, several laboratories
A selection: hits, their analogues and other compounds. The true share with any hit is near 2.4%.
MEKK2 mut-MEK5 = signal of MEK5 binding to mutant human MEKK2 PB1 domain; bead flow cytometry, Alexa488-MEK5 binding to MEKK2 mutant; percent response, % at 10 µM; actives 0.35% (n = 290,000); AID 1530; in the data active means percent response above about 24%, passing the limit was not always enough
Pf gametocyte = P. falciparum stage V gametocyte viability inhibition; actives 0.065% (n = 150,000); inhibition, % at 10.9 µM; P. falciparum stage V gametocytes, ATP luminescence, 24 h; AID 743093;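 active means inhibition above the mean plus 3 SD of compounds within the control limits, set per campaign, cut at about 38% in these data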;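 further: 0% = DMSO wells and 100% = medium only without gametocytes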
MEKK2wt PB1 HTS = raises or lowers MEK5 binding to wildtype human MEKK2 PB1 domain; Q9Y2U5; actives 1.1% (n = 290,000); bead flow cytometry, Alexa488-MEK5 binding to MEKK2 WT; actives lie on both sides; binding response (% of control), % at 10 µM; in the data active means binding response below about 67% or above about 130%
Arbovirus anti = arbovirus infection inhibition; arbovirus infection cell-based antiviral screen; AID 1251; inhibition, % at 10 µM; actives 0.37% (n = 200,000); in the data active means inhibition above about 30%
MEKK3 PB1 HTS = modulators (inhibitors or enhancers) of MEK5 binding to human MEKK3 PB1 domain; Q99759; bead-based flow cytometry, Alexa488-MEK5 binding to MEKK3; actives lie on both sides; 0 = blocked by unlabeled MEK5, 100 = vehicle; binding response (% of control), % at 10 µM; actives 1.4% (n = 290,000);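 active means binding response more than 3 SD above or below the average of its plate-row segment, actives on both sides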;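 further: Alexa488 bead fluorescence after subtracting the streptavidin-only scavenger bead signal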
Target sequence (Q99759 whole entry, looked up, the tested form may be a part): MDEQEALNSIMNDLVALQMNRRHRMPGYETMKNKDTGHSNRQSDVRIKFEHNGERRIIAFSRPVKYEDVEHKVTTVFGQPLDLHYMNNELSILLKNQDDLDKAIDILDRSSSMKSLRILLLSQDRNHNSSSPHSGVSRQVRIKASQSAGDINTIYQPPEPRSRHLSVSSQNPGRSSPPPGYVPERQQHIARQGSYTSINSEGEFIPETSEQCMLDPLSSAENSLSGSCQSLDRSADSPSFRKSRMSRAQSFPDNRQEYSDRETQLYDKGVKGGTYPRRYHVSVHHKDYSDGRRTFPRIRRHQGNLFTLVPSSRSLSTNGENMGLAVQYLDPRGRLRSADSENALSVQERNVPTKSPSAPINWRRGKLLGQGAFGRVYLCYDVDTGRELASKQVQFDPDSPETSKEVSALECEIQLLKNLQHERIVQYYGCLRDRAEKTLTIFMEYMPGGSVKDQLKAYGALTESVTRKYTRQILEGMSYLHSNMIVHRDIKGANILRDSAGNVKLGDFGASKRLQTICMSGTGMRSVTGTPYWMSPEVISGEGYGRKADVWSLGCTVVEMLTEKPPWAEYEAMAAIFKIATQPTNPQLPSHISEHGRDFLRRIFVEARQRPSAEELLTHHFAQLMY
MEKK2wt confirm = raises or lowers MEK5 binding to wildtype human MEKK2, retest; actives 2.4% (n = 5,900); binding response (% of control), % at 10 µM; bead flow cytometry, Alexa488-MEK5 binding to MEKK2 WT; actives lie on both sides; shares compounds with MEKK3 PB1 HTS; in the data active means binding response below about 16% or above about 210%; inactive means in between
MEKK2mut confirm = signal of MEK5 binding to mutant human MEKK2, retest; bead flow cytometry, Alexa488-MEK5 binding to MEKK2 mutant; actives 2% (n = 5,900); percent response, % at 10 µM; shares compounds with MEKK3 PB1 HTS; in the data active means percent response mostly above about 71%, no sharp cut-off; inactive means mostly below about 38%;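 further: higher means compound restores mutant binding toward wildtype level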
MEKK3-MEK5 inh = confirmation of inhibitors of MEK5 binding to human MEKK3. shares compounds with MEKK3 PB1 HTS. bead flow cytometry, Alexa488-MEK5 binding to MEKK3; hits give low values. binding response (% of control), % at 10 µM. actives 1.8% (n = 5,900). AID 1894;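 active means binding response below 72% of control, or above a set upper limit, though filed actives all read lower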;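 further: 100% = DMSO only wells and 0% = binding blocked by excess unlabeled MEK5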
* marks the source's active call; other numbers are inactive results; · = no result shown; [ ] = dose if it differs, or a comment.

SMILES	MEKK2 mut-MEK5	Pf gametocyte	MEKK2wt PB1 HTS	Arbovirus anti	MEKK3 PB1 HTS	MEKK2wt confirm	MEKK2mut confirm	MEKK3-MEK5 inh
CCN1CCN(C(=O)CCCCCn2c(=O)[nH]c3cc(C(=O)OC)ccc3c2=O)CC1	-1	·	96	19	100	·	·	·
COc1ccc(C(=O)NCc2n[nH]c(=S)n2-c2ccccc2)cc1OC	-40	·	-5.0*[inhibitor]	2	-1.0*[inhibitor]	110	11	107
Cc1ccc(C)c(NS(=O)(=O)c2cc3c4c(c2)CC(=O)N4CCC3)c1	-1	·	95	·	97	·	·	·
Cc1ccc2nc(Cl)c(C3CC(c4cccs4)=NN3C(=O)CCCC(=O)O)cc2c1 (centres undefined)	-2	2	93	4	98	·	·	·
CN1CCN(C2Cc3cc(Cl)ccc3Sc3cc(F)ccc32)CC1 (centres undefined)	·	13	·	·	·	·	·	·
Cc1nnsc1C(=O)NNS(=O)(=O)c1ccccc1	8	·	104	11	102	·	·	·
COc1ccnc(Oc2ccccc2)c1C(=O)N/C=N/OCc1ccccc1	-39	8	68	-3	67*[inhibitor]	103	-3	103
O=C1c2ccccc2S(=O)(=O)c2cc(N3CCOCC3)ccc21	-5	·	88	·	82*[inhibitor]	98	-7	99
C=CCn1c(SCC(=O)NC2CCCCC2)nnc1-c1sc(N)nc1C	-13	-18	3.0*[inhibitor]	-1	3.0*[inhibitor]	97	2	104
O=C(CCc1nnc(CCCCc2ccccc2)o1)NCCN1CCCCC1=O	-8	8	98	-2	96	·	·	·
Cc1oc(-c2ccccc2)cc1C(=O)NCc1ccncc1	13	-1	56*[inhibitor]	·	102	104	-4	99
Cn1cccc1CC(=O)NNC(=O)Nc1ccc(Cl)cc1	1	·	101	-2	100	·	·	·
COc1ccc2c(C=O)cn(C)c2c1	-5	-19	97	-3	91	·	·	·
CC(C)Cn1c(=O)c(C(=O)Nc2ccccc2S(N)(=O)=O)c(O)c2ccccc21	6	·	99	-21	102	·	·	·
NC1=NC[C@@H](Cc2ccc(O)cc2)N1CCc1cc(C(F)(F)F)cc(C(F)(F)F)c1	8	10	120	·	115	·	·	·
O=C(NCC1CCCO1)C1CCC(=O)N1Cc1ccc(F)cc1 (centres undefined)	-26	·	-4.0*[inhibitor]	4	-1.0*[inhibitor]	101	-2	101
OCC1(Cc2cccc(Cl)c2)CCCN(Cc2cnn(-c3ccccc3)c2)C1 (centres undefined)	24	2	140*	-37	94	130	20	103
COc1ccc(NC(=S)NNS(=O)(=O)c2ccc3ccccc3c2)c(OC)c1	-1	-37	99	-3	102	·	·	·
FC(F)(F)c1cc(-c2ccccc2)nc(NCc2cccnc2)n1	-10	·	-1.0*[inhibitor]	-1	1.0*[inhibitor]	97	-7	99
Cc1ccc(OCc2cc(C(=O)N3CCC(C(O)C(C)C)CC3)no2)cc1C (centres undefined)	2	·	98	·	102	·	·	·
COc1ccccc1C1c2ccc3ccccc3c2Oc2ncn(CCN(C)C)c(=N)c21 (centres undefined)	32*	·	153*	·	115	150	29	107
CCOC(=O)c1c(-c2ccc(OC)cc2)oc2cc(Br)c(O)cc12	11	·	108	·	111	·	·	·
OC(CN1CCN(c2ccccn2)CC1)Cn1c2ccc(Cl)cc2c2cc(Cl)ccc21 (centres undefined)	13	·	137*	-27	111	132	15	106
COc1cc([C@@H]2C[C@H]3CN(c4ccccc4)C(=O)[C@]34CCCN24)cc(OC)c1OC	-1	3	95	-17	97	·	·	·
CN(C)CCN=Cc1c(O)n(Cc2ccccc2)c(=O)c2ccccc12	1	-12	118	23	106	·	·	·
SMILES	MEKK2 mut-MEK5	Pf gametocyte	MEKK2wt PB1 HTS	Arbovirus anti	MEKK3 PB1 HTS	MEKK2wt confirm	MEKK2mut confirm	MEKK3-MEK5 inh
COc1ccc(C(CCNC(C)c2ccccc2)c2ccc(F)cc2)cc1 (centres undefined)	46	·	156*	-21	107	124	6	103
CCCCNCc1cc(Br)c(OCc2cccs2)c(OC)c1	21	·	136*	-32	95	123	8	100
CCOC(=O)c1sc(NC(=O)c2cc3n(n2)C(C(F)(F)F)CC(c2ccccc2)N3)c(C(=O)OCC)c1C (centres undefined)	-14	·	84	17	81*[inhibitor]	102	-3	99
O=C(CSc1ccc(-c2ccco2)nn1)c1ccc(F)cc1	1	-7	105	-19	128*	108	4	100
S=C(Nc1ccc(Cl)cc1)NC1CC2CCC(C1)N2Cc1ccccc1 (centres undefined)	41	-7	156*	-24	110	142	28	110
CCOc1ccc(NC(=O)CN(C)Cc2cc(=O)n3c(-c4ccccc4)csc3n2)cc1OCC	-7	-19	90	2	100	·	·	·
O=C(/C=C/c1ccc(Cl)cc1)Nc1ccc(CN2CCOCC2)cc1	31	0	140*	-27	106	111	3	102
CCC1Sc2ccc(S(=O)(=O)CCC(=O)Nc3c(Cl)cc(OC)cc3OC)cc2NC1=O (centres undefined)	1	·	102	·	99	·	·	·
COC(=O)c1sc(NC(=O)c2c(OC)cccc2OC)c(C#N)c1C	-43	-5	88	-7	96	·	·	·
CN1CCN(C2=Cc3cc(Cl)ccc3Sc3cc(F)ccc32)CC1	53*	5	202*	-37	83	164	26	103
Cc1cccc(C(=O)N(Cc2nc3ccccc3c(=O)[nH]2)C2CCCCC2)c1	-1	-25	94	-5	74*[inhibitor]	100	9	102
S=C(Nc1ccc(Cl)c(Cl)c1)NC1CCN(Cc2ccccc2)CC1	34*	·	168*	-35	111	171	35	110
Cc1ccccc1C(=O)Nc1nnc(-c2cccnc2)o1	3	0	104	-5	104	·	·	·
CCOC(=O)c1nn(-c2ccc(Cl)cc2)c(C)cc1=O	3	·	102	·	105	·	·	·
Cc1[nH]c2ccccc2c1C(=O)COc1ccccc1	1	8	118	10	142*	102	3	101
CC(C)c1cc(C(=O)Nc2ccc3c(c2)OCO3)no1	1	·	104	-15	104	·	·	·
O=C(NCCc1ccccc1)C(=O)NCC1CCCO1 (centres undefined)	-21	5	17*[inhibitor]	-2	12*[inhibitor]	98	-1	101
Cc1ccc2c(Cl)cc(Cl)c(OCC(=O)N3CCCC3)c2n1	2	-34	101	2	105	·	·	·
